Assay results published in paper PMC7862700, “An all-to-all approach to the identification of sequence-specific readers for epigenetic DNA modifications on cytosine”.

Columns and labels:
Experiment in all cases: DAPPL (digital affinity profiling via proximity ligation, sequencing); 10 mM Tris-HCl pH 7.5, 50 mM NaCl, 1 mM DTT, 4% glycerol, room temperature, 30 min; GST-TFs on glutathione beads, 16-mer random dsDNA library, 0.1% formaldehyde crosslink after washing; high values mean tight binding
FEV = biological target: T1, FEV (Homo sapiens, UniProt Q99581 1-238); conditions: protein: recombinant; tags: N-terminal GST; dsDNA, one strand shown
T1 sequence: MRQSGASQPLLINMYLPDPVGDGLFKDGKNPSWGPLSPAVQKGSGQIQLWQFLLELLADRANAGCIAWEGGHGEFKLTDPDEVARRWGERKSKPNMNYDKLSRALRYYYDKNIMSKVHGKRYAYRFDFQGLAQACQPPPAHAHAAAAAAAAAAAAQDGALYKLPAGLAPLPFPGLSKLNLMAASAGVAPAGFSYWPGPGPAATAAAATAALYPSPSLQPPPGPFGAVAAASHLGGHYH
In short: (§1)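 Binding signal is given per hexamer as its read frequency for a factor divided by its frequency in the tag-only sample. GST-fused human transcription factors were expressed in yeast, captured on glutathione beads, barcoded with DNA and pooled with that sample, then incubated with 200 nmole of a 16-mer random double-stranded DNA library in Tris/NaCl/DTT/glycerol buffer for 30 min at room temperature. The pools were then washed, crosslinked, proximity-ligated, amplified by PCR and sequenced on an Illumina NextSeq500.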

ETV5 = ETV5 (Homo sapiens, UniProt P41161 1-510); conditions: protein: recombinant; tags: N-terminal GST; dsDNA, one strand shown
In short: as §1

HSF1 = HSF1 (Homo sapiens, UniProt Q00613 1-529); conditions: protein: recombinant; tags: N-terminal GST; chain copies: 3; dsDNA, one strand shown
In short: as §1

SPIC = biological target: T2, SPIC (Homo sapiens, UniProt Q8N5J4 1-248); conditions: protein: recombinant; tags: N-terminal GST; dsDNA, one strand shown
T2 sequence: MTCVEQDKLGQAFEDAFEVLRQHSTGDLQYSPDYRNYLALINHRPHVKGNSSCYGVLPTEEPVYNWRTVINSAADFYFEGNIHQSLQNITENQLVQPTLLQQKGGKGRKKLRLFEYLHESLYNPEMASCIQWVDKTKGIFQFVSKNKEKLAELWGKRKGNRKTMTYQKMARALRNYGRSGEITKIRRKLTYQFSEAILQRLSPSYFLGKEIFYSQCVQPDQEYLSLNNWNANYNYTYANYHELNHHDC
In short: as §1

ELF4 = ELF4 (Homo sapiens, UniProt Q99607 1-663); conditions: protein: recombinant; tags: N-terminal GST; dsDNA, one strand shown
In short: as §1

ELK4 = biological target: T3, ELK4 (Homo sapiens, UniProt P28324-2 1-405); conditions: protein: recombinant; tags: N-terminal GST; dsDNA, one strand shown
T3 sequence: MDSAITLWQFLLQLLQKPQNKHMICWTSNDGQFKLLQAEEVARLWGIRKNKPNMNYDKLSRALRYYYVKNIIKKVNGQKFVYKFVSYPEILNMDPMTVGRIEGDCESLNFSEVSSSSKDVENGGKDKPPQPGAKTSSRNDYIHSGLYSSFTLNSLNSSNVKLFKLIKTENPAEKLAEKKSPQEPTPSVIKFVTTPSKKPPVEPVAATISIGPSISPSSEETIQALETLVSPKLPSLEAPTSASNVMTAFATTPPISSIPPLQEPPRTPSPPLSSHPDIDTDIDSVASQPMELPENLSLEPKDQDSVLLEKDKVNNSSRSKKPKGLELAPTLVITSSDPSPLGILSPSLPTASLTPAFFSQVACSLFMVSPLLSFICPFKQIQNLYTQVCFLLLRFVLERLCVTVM
In short: as §1

ETV2 = biological target: T4, ETV2 (Homo sapiens, UniProt O00321 1-342); conditions: protein: recombinant; tags: N-terminal GST; dsDNA, one strand shown
T4 sequence: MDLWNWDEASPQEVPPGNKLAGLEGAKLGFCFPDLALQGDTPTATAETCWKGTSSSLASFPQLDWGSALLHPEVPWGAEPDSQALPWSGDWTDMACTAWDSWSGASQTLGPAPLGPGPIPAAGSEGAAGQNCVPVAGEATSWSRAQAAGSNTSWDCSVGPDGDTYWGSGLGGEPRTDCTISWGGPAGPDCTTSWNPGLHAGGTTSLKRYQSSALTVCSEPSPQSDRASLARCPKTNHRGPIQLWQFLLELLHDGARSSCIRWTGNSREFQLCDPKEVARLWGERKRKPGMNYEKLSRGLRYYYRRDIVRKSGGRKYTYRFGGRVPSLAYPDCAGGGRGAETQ
In short: as §1

ELF3 = biological target: T5, ELF3 (Homo sapiens, UniProt P78545 1-371); conditions: protein: recombinant; tags: N-terminal GST; dsDNA, one strand shown
T5 sequence: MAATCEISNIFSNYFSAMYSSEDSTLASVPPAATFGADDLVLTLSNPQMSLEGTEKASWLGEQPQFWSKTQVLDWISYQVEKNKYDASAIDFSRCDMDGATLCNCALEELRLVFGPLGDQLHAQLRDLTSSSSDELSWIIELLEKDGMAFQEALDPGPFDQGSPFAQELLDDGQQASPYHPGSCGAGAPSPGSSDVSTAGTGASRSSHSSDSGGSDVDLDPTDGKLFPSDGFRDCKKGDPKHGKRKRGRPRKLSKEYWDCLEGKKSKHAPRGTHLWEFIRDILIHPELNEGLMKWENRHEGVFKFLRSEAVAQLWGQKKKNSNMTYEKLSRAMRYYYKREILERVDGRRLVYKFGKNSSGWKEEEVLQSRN
In short: as §1

CRX = CRX (Homo sapiens, UniProt O43186 1-299); conditions: protein: recombinant; tags: N-terminal GST; dsDNA, one strand shown
In short: as §1

ETV1 = ETV1 (Homo sapiens, UniProt P50549 1-477); conditions: protein: recombinant; tags: N-terminal GST; dsDNA, one strand shown
In short: as §1

HSF1, sequence (Q00613 whole entry): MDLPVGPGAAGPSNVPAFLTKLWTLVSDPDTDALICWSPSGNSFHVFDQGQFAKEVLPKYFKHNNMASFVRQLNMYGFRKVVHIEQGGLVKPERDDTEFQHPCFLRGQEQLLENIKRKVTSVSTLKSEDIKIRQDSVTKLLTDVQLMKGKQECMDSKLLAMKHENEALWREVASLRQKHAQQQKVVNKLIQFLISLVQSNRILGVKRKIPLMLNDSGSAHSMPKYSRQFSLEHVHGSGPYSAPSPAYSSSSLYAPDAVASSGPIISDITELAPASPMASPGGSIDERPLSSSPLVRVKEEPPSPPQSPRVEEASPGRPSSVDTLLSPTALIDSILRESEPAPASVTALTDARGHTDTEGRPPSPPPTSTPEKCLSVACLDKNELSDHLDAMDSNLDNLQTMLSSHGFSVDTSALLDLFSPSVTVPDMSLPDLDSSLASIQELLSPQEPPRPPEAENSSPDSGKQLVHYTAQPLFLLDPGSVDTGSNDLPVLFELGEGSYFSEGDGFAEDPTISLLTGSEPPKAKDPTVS
ETV5, sequence (P41161 whole entry): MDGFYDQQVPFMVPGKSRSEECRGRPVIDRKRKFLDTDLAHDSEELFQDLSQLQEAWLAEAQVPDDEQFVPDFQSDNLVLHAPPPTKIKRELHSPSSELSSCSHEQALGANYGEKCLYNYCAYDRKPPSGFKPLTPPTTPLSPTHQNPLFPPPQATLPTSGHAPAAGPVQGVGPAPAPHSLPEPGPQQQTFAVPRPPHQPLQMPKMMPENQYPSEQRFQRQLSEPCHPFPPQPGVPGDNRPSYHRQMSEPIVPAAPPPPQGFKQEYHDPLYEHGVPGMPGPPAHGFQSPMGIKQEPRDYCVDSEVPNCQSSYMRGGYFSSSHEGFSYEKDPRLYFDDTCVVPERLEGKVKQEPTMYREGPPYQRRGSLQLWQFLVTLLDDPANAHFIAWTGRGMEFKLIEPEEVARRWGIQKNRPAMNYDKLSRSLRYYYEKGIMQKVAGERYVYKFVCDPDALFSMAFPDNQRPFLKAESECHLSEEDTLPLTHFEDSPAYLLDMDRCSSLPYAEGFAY
CRX, sequence (O43186 whole entry): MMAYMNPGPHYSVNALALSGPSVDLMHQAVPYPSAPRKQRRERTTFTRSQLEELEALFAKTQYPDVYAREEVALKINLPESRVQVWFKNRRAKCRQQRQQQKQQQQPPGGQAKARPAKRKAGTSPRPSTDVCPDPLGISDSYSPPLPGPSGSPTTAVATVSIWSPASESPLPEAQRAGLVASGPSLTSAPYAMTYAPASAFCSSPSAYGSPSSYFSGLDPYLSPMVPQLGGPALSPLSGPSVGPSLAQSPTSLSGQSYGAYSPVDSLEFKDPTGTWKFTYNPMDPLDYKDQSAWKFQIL
ELF4, sequence (Q99607 whole entry): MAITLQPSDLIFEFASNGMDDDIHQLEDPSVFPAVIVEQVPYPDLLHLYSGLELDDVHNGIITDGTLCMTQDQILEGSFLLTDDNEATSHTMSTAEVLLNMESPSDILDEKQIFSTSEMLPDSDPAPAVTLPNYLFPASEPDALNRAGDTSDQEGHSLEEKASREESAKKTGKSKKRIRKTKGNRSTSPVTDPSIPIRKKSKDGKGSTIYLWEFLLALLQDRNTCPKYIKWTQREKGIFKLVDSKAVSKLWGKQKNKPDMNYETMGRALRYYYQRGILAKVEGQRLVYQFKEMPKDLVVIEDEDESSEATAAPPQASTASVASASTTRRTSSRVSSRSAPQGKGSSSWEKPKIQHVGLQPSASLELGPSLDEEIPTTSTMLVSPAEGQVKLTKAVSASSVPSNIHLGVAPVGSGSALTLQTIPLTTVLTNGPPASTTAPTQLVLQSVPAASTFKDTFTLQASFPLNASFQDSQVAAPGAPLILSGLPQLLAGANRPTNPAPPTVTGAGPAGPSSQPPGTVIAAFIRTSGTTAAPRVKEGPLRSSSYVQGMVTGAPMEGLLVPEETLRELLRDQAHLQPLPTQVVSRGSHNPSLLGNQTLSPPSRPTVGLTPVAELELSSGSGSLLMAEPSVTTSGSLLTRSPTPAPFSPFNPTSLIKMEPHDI
ETV1, sequence (P50549 whole entry): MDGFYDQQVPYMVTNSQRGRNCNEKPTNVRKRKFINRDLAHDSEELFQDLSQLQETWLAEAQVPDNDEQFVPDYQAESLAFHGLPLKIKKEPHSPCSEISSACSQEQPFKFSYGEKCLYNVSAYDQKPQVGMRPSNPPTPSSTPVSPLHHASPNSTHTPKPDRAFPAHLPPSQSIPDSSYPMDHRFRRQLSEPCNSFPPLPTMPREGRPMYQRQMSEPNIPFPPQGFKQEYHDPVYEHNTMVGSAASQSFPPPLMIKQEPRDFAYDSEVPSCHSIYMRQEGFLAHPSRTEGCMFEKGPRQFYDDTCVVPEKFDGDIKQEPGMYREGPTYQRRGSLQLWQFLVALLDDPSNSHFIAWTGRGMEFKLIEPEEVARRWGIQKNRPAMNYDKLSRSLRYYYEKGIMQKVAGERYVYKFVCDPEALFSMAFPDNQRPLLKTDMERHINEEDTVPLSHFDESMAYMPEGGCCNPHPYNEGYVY

Sequence: ATCCCC
- binding signal (FEV): 1.44 fold enrichment (6-mer frequency, TF over GST control)
- binding signal (ETV5): 1.37 fold enrichment (6-mer frequency, TF over GST control)
- binding signal (HSF1): 1.78 fold enrichment (6-mer frequency, TF over GST control)
- binding signal (SPIC): 1.37 fold enrichment (6-mer frequency, TF over GST control)
- binding signal (ELF4): 1.37 fold enrichment (6-mer frequency, TF over GST control)
- binding signal (ELK4): 1.44 fold enrichment (6-mer frequency, TF over GST control)
- binding signal (ETV2): 1.39 fold enrichment (6-mer frequency, TF over GST control)
- binding signal (ELF3): 1.53 fold enrichment (6-mer frequency, TF over GST control)
- binding signal (CRX): 2.37 fold enrichment (6-mer frequency, TF over GST control)
- binding signal (ETV1): 1.43 fold enrichment (6-mer frequency, TF over GST control)
